Results filed as inconclusive are left out. The source made the active and inactive calls. Calls follow the shape of the dose curve; as a rule, active = well fitted curve in the direction sought with a large enough effect; inconclusive = small, poorly fitted or top-dose-only effect, or another doubt; inactive = no such curve, though single readings can be large; an effect the other way counts as inactive or inconclusive.
Tests used:
[1] = tested on: W2; experiment: qHTS profiling for inhibitors of Plasmodium falciparum proliferation (AID 504749); also: nearly all actives have a fitted effect of over 60% in size; conditions: P. falciparum in erythrocytes, SYBR Green DNA, 72 h; series mostly up to 28.7 µM
Outline: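 Parasite proliferation within erythrocytes, 72 h exposure. Endpoint: SYBR Green I fluorescence after overnight lysis at room temperature. Controls: 0.29 uM artemisinin, DMSO.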

[2] = tested on: CRL-7250; experiment: Cytotoxic Profiling of Annotated Libraries Using Quantitative High-Throughput Screening (AID 1296008); conditions: Five cell lines viability, CellTiter-Glo ATP luminescence, 48-72 h; max response: stronger effect = lower value; also: nearly all actives have a fitted effect of over 60% in size; as to max response: % is scaled to controls: 0 for no effect and ±100 for the full control effect
Outline: (§1)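 Compounds were pin-transferred onto cells and incubated 48 or 72 hr at 37 degree Celsius, 95% humidity. CellTiter-Glo was added, plates sat 10 min at room temperature, then ATP-coupled luminescence was imaged as the viability read-out.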

[3] = tested on: HEK293; experiment: as above; conditions: Five cell lines viability, CellTiter-Glo ATP luminescence, 48-72 h; max response: stronger effect = lower value
Outline: as §1

[4] = tested on: KB-3-1; experiment: as above; conditions: Five cell lines viability, CellTiter-Glo ATP luminescence, 48-72 h; max response: stronger effect = lower value
Outline: as §1

[5] = tested on: NIH3T3; experiment: as above; conditions: Five cell lines viability, CellTiter-Glo ATP luminescence, 48-72 h; max response: stronger effect = lower value
Outline: as §1

[6] = tested on: MCC-13; experiment: qHTS assay to identify novel small-molecules to repurpose for Merkel cell carcinoma treatment (AID 1296009); conditions: MCC and control cell lines, CellTiter-Glo viability, 72 h; series mostly up to 46 µM; also: nearly all actives have a fitted effect of over 60% in size
Outline: (§2)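 qHTS format: cells treated with library compounds in DMSO across 8 (NPC) or 11 (MIPE) concentrations. Readout after 72 hr at 37 degree celsius was CellTiter-Glo luminescence.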

[7] = tested on: MCC-26; experiment: as above; conditions: MCC and control cell lines, CellTiter-Glo viability, 72 h; series mostly up to 46 µM
Outline: as §2

[8] = tested on: MKL-1; experiment: as above; conditions: MCC and control cell lines, CellTiter-Glo viability, 72 h; series mostly up to 46 µM
Outline: as §2

[9] = tested on: MKL-2; experiment: as above; conditions: MCC and control cell lines, CellTiter-Glo viability, 72 h; series mostly up to 46 µM
Outline: as §2

[10] = tested on: UISO; experiment: as above; conditions: MCC and control cell lines, CellTiter-Glo viability, 72 h; series mostly up to 46 µM
Outline: as §2

[11] = tested on: WaGa; experiment: as above; conditions: MCC and control cell lines, CellTiter-Glo viability, 72 h; series mostly up to 46 µM
Outline: as §2

[12] = tested on: C33A; experiment: Primary qHTS to identify gynecologic anti-cancer compounds using libraries of approved drugs and bioactive compounds (AID 1345084); conditions: Gynecologic cancer cell panel viability, ATPlite luminescence, 48 h; series mostly up to 57.5 µM; also: nearly all actives have a fitted effect of over 55% in size
Outline: (§3)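 Cells, 1,000 per well, were allowed to settle for 16 h at 37 C before compound addition. Five concentrations were tested for 48 h, and viability was read by ATPlite luminescence after 15 min at room temperature.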

[13] = tested on: CAOV3; experiment: as above; conditions: Gynecologic cancer cell panel viability, ATPlite luminescence, 48 h; series mostly up to 57.5 µM
Outline: as §3

[14] = tested on: CASKI; experiment: as above; conditions: Gynecologic cancer cell panel viability, ATPlite luminescence, 48 h; series mostly up to 57.5 µM
Outline: as §3

[15] = tested on: Es-2; experiment: as above; conditions: Gynecologic cancer cell panel viability, ATPlite luminescence, 48 h; series mostly up to 57.5 µM
Outline: as §3

[16] = tested on: HeLa; experiment: as above; conditions: Gynecologic cancer cell panel viability, ATPlite luminescence, 48 h; series mostly up to 57.5 µM
Outline: as §3

[17] = tested on: HEK293T; experiment: qHTS assay to identify novel small-molecules to repurpose for Merkel cell carcinoma treatment (AID 1296009); conditions: MCC and control cell lines, CellTiter-Glo viability, 72 h; at 44.8 µM (top of the series) unless noted; also: nearly all actives have a fitted effect of over 60% in size
Outline: as §2

[18] = tested on: NIH3T3; experiment: as above; conditions: MCC and control cell lines, CellTiter-Glo viability, 72 h; at 44.8 µM (top of the series)
Outline: as §2

[19] = tested on: HaCat; experiment: Cytotoxic Profiling of Annotated Libraries Using Quantitative High-Throughput Screening (AID 1296008); conditions: Five cell lines viability, CellTiter-Glo ATP luminescence, 48-72 h; max response: stronger effect = lower value; also: nearly all actives have a fitted effect of over 60% in size; as to max response: % is scaled to controls: 0 for no effect and ±100 for the full control effect
Outline: as §1
Potency is read from the fitted curve at half-maximal effect.

CC(=O)Oc1ccc(C)cc1
inactive: Potency [1] | max response [2] -8.74% | max response [3] -1.12% | max response [4] 5.93% | max response [5] 2.4% | Potency [6] | Potency [7] | Potency [8] | Potency [9] | Potency [10] | Potency [11] | Potency [12] | Potency [13] | Potency [14] | Potency [15] | Potency [16]

Cc1ccc2c(Br)cc(Br)c(O)c2n1
active: Potency [2] 21.1 µM | Potency [3] 8.41 µM | Potency [6] 16.8 µM | Potency [9] 5.96 µM | Potency [11] 9.44 µM | Potency [12] 20 µM
inactive: max response [4] 8.29% | Potency [16]

CN(C)CCN1C(=O)c2ccccc2N(C)c2ccccc21
inactive: max response [2] -7.77% | max response [3] -1.88% | max response [4] 3.06% | max response [5] -0.0642% | Potency [6] | Potency [7] | Potency [8] | Potency [9] | Potency [10] | Potency [11] | Potency [12] | Potency [14] | Potency [15] | Potency [16]
active: Potency [1] 2.13 µM

COc1cc(NS(=O)(=O)c2ccc(N)cc2)ncn1
inactive: Potency [1] | outcome [2] | max response [3] -0.739% | max response [4] -8.34% | max response [5] -12.1% | Potency [6] | Potency [8] | Potency [9] | Potency [10] | Potency [11] | Potency [12] | Potency [14] | Potency [15] | Potency [16]

O=C(O)CCNC(=O)c1ccccc1
inactive: Potency [1] | max response [2] 4.33% | outcome [3] | max response [5] 0.555% | outcome [17] | Potency [6] | Potency [7] | Potency [8] | Potency [9] | Potency [10] | Potency [11] | Potency [12] | Potency [13] | Potency [14] | Potency [15] | Potency [16]

CCN(CC)CCOc1ccc2c(c1)C(=O)c1cc(OCCN(CC)CC)ccc1-2
inactive: max response [4] 41.3% | Potency [7] | Potency [16]
active: Potency [1] 13.5 µM | Potency [2] 23.7 µM | Potency [3] 7.5 µM | Potency [8] 13.3 µM | Potency [9] 2.37 µM | Potency [11] 15 µM | Potency [12] 17.8 µM

CCCCCCCC/C=C\CCCCCCCCN
inactive: Potency [1] | outcome [2] | max response [3] -3.13% | max response [4] -6.06% | max response [5] -3% | Potency [6] | Potency [7] | Potency [8] | Potency [9] | Potency [10] | Potency [11] | Potency [12] | Potency [13] | Potency [14] | Potency [15] | Potency [16]

CN1CCC(OC(c2ccccc2)c2ccccc2)CC1
inactive: outcome [2] | max response [3] -17.7% | max response [4] -12.2% | outcome [5] | Potency [6] | Potency [7] | Potency [8] | Potency [9] | outcome [18] | Potency [10] | Potency [11] | Potency [12] | Potency [13] | Potency [14] | Potency [15] | Potency [16]
active: Potency [1] 3.22 µM

CCC(Cc1c(I)cc(I)c(N)c1I)C(=O)O (stereo not given)
inactive: outcome [2] | outcome [3] | max response [4] -8.27% | max response [5] 2.99% | outcome [17] | Potency [6] | Potency [7] | Potency [8] | Potency [9] | Potency [10] | Potency [11] | Potency [12] | Potency [13] | Potency [14] | Potency [15] | Potency [16]

CC(=O)N[C@@H](CCC(=O)O)C(=O)O
inactive: Potency [1] | max response [2] 2.81% | max response [3] -7.38% | max response [4] -11.1% | outcome [5] | Potency [6] | Potency [7] | Potency [8] | Potency [9] | outcome [18] | Potency [10] | Potency [11] | Potency [12] | Potency [13] | Potency [14] | Potency [15] | Potency [16]

Cc1ncc(CO)c(C=O)c1O
inactive: Potency [1] | max response [2] -16.1% | max response [3] -65.4% | max response [5] -38.1% | Potency [6] | Potency [7] | Potency [8] | Potency [9] | Potency [10] | Potency [11] | Potency [12] | Potency [13] | Potency [14] | Potency [15] | Potency [16]

c1ccc(CC2=NCCN2)cc1
inactive: Potency [1] | max response [2] 1.69% | max response [3] -22.9% | max response [19] -10.1% | max response [5] -5.64% | Potency [6] | Potency [8] | Potency [10] | Potency [12] | Potency [13] | Potency [14] | Potency [15] | Potency [16]

Nc1ccc(C(=O)NCC(=O)O)cc1
inactive: Potency [1] | max response [2] -1.17% | max response [3] 0.145% | max response [19] 0.603% | max response [5] -6.17% | Potency [7] | Potency [8] | Potency [9] | Potency [10] | Potency [11] | Potency [12] | Potency [13] | Potency [14] | Potency [15] | Potency [16]

OC[C@H]1O[C@@H]2O[C@H]3[C@H](O)[C@@H](O)[C@@H](O[C@H]4[C@H](O)[C@@H](O)[C@@H](O[C@H]5[C@H](O)[C@@H](O)[C@@H](O[C@H]6[C@H](O)[C@@H](O)[C@@H](O[C@H]7[C@H](O)[C@@H](O)[C@@H](O[C@H]8[C@H](O)[C@@H](O)[C@@H](O[C@H]1[C@H](O)[C@H]2O)O[C@@H]8CO)O[C@@H]7CO)O[C@@H]6CO)O[C@@H]5CO)O[C@@H]4CO)O[C@@H]3CO
inactive: Potency [1] | outcome [2] | outcome [3] | max response [4] 3.96% | max response [5] -2.76% | outcome [17] | Potency [6] | Potency [7] | Potency [8] | Potency [9] | Potency [10] | Potency [11] | Potency [12] | Potency [13] | Potency [14] | Potency [15] | Potency [16]
